The source made the active and inactive calls. No rule for the calls is given here.
Assay: Vero 76 cell cytotoxicity, dose response, cytotoxicity control for VEEV inhibitor project, set 9 (AID 651930)
Details: Vero 76 cytotoxicity; series mostly up to 25 µM
In the case of `O=c1nc(Nc2ccc(OCc3ccccc3)cc2)sc2ncc([N+](=O)[O-])cc12`, the outcome is reported as “inactive”. In the case of `COc1cccc(-n2c(CN3CCNCC3)nc3ccc([N+](=O)[O-])cc3c2=O)c1`, the outcome is reported as “inactive”. For `O=c1nc(Nc2ccc(OCc3ccccc3)cc2)sc2ncc(F)cc12`, the outcome was “inactive”. For `O=c1nc(Nc2ccc(OCc3ccccc3)cc2)sc2ncccc12`, the outcome was “inactive”. In the case of `O=c1nc(Nc2ccc(CCc3ccccc3)cc2)sc2ncccc12`, the outcome is reported as “inactive”.

From PubChem BioAssay AID651930 (Southern Research Specialized Biocontainment Screening …, 2012)
